Measurements taken from PubChem BioAssay AID720566 (Broad Institute, 2013).
Results with a measured potency or affinity are listed apart. Calls of active or inactive are those of the source.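 Rule for the calls: active = in all runs, an absorbance decrease of 25% or more of the average positive control decrease; inconclusive = runs conflict, with both active and inactive results; inactive = all runs inactive, opposite-direction effects included.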

These compounds were tested against Protein disulfide-isomerase A6 (Homo sapiens) (UniProt Q15084) (assay: inhibitors of ERp5-mediated insulin aggregation, dose response, biochemical, turbidity, absorbance 650 nm, cherry-picked samples (AID 720566;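 note: negative values mean less insulin aggregation so ERp5 inhibition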)). Settings: Recombinant ERp5 insulin aggregation; series mostly up to 35 µM.
Protein disulfide-isomerase A6 (Homo sapiens), sequence (Q15084 whole entry, looked up): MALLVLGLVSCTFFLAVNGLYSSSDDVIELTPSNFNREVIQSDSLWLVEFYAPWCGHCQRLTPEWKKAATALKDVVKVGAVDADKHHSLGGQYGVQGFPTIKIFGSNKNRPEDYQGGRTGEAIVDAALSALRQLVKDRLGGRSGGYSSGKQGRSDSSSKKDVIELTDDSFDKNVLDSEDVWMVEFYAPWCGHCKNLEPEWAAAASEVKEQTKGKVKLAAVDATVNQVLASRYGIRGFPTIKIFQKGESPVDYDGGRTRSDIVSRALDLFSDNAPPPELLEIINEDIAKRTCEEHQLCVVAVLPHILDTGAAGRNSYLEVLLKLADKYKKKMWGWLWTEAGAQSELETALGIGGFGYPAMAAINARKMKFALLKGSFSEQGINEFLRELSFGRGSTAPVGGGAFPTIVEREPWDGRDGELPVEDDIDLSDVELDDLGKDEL

outcome, inactive:
CCCNC(=O)C[C@H]1C[C@@H]2c3cc(NC(=O)CC4CC4)ccc3O[C@@H]2[C@@H](CO)O1
O=C(Nc1ccncc1)C1CC(=O)N(c2ccccc2)C1 (stereo not drawn)
Cc1ccc(S(=O)(=O)N(C)C)cc1NC(=O)COC(=O)C1(c2ccccc2)CC1
C[C@@H]1CN([C@H](C)CO)C(=O)Cc2cc(NC(=O)c3ccncc3)ccc2O[C@H]1CN(C)S(=O)(=O)c1cn(C)cn1
C[C@H](CO)N1C[C@H](C)[C@H](CN(C)Cc2cccc(F)c2)Oc2ncc(Br)cc2C1=O
COc1ccc(Cc2nnc(SCC(=O)NC3(C#N)CCCCC3)n2N)cc1
COc1ccc(NC(=O)CSc2nnc(NC(=O)C3CC3)s2)cc1OC
CCCNC(=O)C[C@H]1CC[C@@H]2[C@@H](COc3ccc(NC(=O)c4ccccc4)cc3C(=O)N2C)O1
CCc1csc(CCNC(=O)C2CCC(=O)N(CCc3cccc(F)c3)C2)n1 (stereo not drawn)
C[C@@H]1CN([C@H](C)CO)C(=O)c2cc(C#CCN(C)C)cnc2O[C@H]1CN(C)Cc1cccc(F)c1
O=C1[C@@H](c2ccccc2)CC[C@@H]2C=CC[C@H]3CCN1[C@@H]32
COCC(=O)N(C)C[C@@H]1Oc2cc(C#CC(C)(C)O)ccc2S(=O)(=O)N([C@H](C)CO)C[C@@H]1C
Cc1ccc(NC(=O)COc2ccccc2)c(NC(=O)c2ccco2)c1
O=C(NCCCN1CCCC1)c1ccc(CS(=O)(=O)c2c(Cl)cccc2Cl)o1
COc1ccc2c3c([nH]c2c1)[C@H](CO)N(C(=O)CN(C)C)CC31CCN(CC2CCCC2)CC1
Cc1ccc(S(=O)(=O)N(CC(O)CN2CCOCC2)c2cccc([N+](=O)[O-])c2)cc1 (stereo not drawn)
O=C(NNC(=O)c1ccc2ccccc2c1)Nc1ccc(F)cc1
COc1ccc2c3c([nH]c2c1)[C@H](CO)N(C(=O)c1ccc(F)cc1)CC31CCN(C(=O)Nc2cccc(F)c2)CC1
Cc1ccc(S(=O)(=O)N2CCN(C(=O)CCc3nc4ccccc4c(=O)[nH]3)CC2)c(C)c1
O=C(N/N=C1\CCCc2ccccc21)c1ccccc1Cl
CC(C)CC#Cc1cnc2c(c1)C(=O)N([C@H](C)CO)C[C@H](C)[C@H](CN(C)Cc1ccccc1C(=O)O)O2
COc1ccccc1S(=O)(=O)N1C[C@H](O)COC[C@H]2O[C@@H](CC(=O)O)CC[C@@H]21
Cc1noc(C)c1NC(=O)N(C)C[C@H]1Oc2c(NS(=O)(=O)c3ccc(Cl)cc3)cccc2C(=O)N([C@@H](C)CO)C[C@@H]1C
Cc1noc(C)c1S(=O)(=O)Nc1cccc2c1O[C@H](CN(C)C(=O)Nc1ccc(C(F)(F)F)cc1)[C@H](C)CN([C@@H](C)CO)C2=O
COCC(=O)N(C)C[C@H]1Oc2cc(C#CC(C)(C)O)ccc2S(=O)(=O)N([C@@H](C)CO)C[C@@H]1C
COCC(=O)N(C)C[C@H]1Oc2cc(C#CC(C)(C)O)ccc2S(=O)(=O)N([C@@H](C)CO)C[C@H]1C
CCC(=O)Nc1ccc2c(c1)C(=O)N(C)[C@H]1CC[C@@H](CC(=O)NCC3CC3)O[C@@H]1CO2
Cc1ccc2nc(-c3cccc(Br)c3)c(Cc3cccc(Cl)c3)n2c1
CCN(c1ccccc1)S(=O)(=O)c1ccc(OC)c(NC(=O)c2c(C)noc2C)c1
CCC(=O)Nc1ccc2c(c1)OC[C@H](C)N(Cc1cccnc1)C[C@H](C)[C@H](OC)CN(C)C2=O
CCCN(C)C[C@@H]1Oc2cc(-c3ccc(F)cc3)ccc2S(=O)(=O)N([C@@H](C)CO)C[C@@H]1C
O=C(C[C@@H]1C[C@H]2c3cc(NS(=O)(=O)c4ccccc4)ccc3O[C@H]2[C@H](CO)O1)NC1CCCCC1
Cc1ccc([C@H]2N[C@]3(CCCN(Cc4ccc(Cl)cc4)C3=O)[C@H]3C(=O)N(C)C(=O)[C@@H]23)cc1
